ugtP null kill – compounds lethal to S. aureus RN4220 ugtP deletion mutant | OD600 growth, 16 h | 330,000 tested, 0.54% active | growth inhibition, % (no concentration beside the values); in the data active = growth inhibition above about 68%;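 note: plate controls were untreated wells for no effect and antibiotic for full effect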
RN4220 kill – S. aureus RN4220 growth inhibition; OD600, 16 h; inhibition, % (test concentration not listed); 330,000 tested, 0.33% active; in the data active = inhibition above about 85%;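 note: plate controls were untreated cells for no effect and reference antibiotic for full effect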
PriA SSB inh – blocks PriA binding to SSB C-terminal tail. inhibition, % at 33 µM. 430,000 tested, 0.6% active. AlphaScreen SSBct-PriA binding, biotinylated peptide; in the data active = inhibition mostly above about 37%, no sharp cut-off; inactive = mostly below about 20%;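 note: plate controls were negative control peptide for no effect and reference peptide for full effect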
Mtb hypoxia inh – inhibitors of hypoxia-regulated fluorescent reporter in Mycobacterium tuberculosis; M. tuberculosis hypoxia-regulated fluorescent reporter, fluorescence; fluorescence inhibition, % (no concentration beside the values); 300,000 tested, 0.1% active; AID 1159583; in the data active = fluorescence inhibition mostly above about 23%, no sharp cut-off; inactive = mostly below about 17%
Mtb bLac sens – beta-lactam sensitization of Mtb H37Rv | 330,000 tested, 0.27% active | M. tuberculosis H37Rv growth with meropenem, percent inhibition | AID 434955 | inhibition, % at 25 µM; call rule not given here;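 note: growth measured after seven days incubation then overnight dye step; 0% = bacteria only wells and 100% = bacteria with antibiotic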
The depositor's hits bear a star; x = no result given; ! = a repeat was not active. Compounds with a hit are over-represented: about 1% of the library has one in this group of screens.

SMILES | ugtP null kill | RN4220 kill | PriA SSB inh | Mtb hypoxia inh | Mtb bLac sens
COc1ccc(NC(=O)CSc2ccccc2)c([N+](=O)[O-])c1 | 1 | 4 | 26 | 7 | -2
CCCCOc1ccc(C(=O)N2CCC(c3nc4ccccc4[nH]3)CC2)cc1 | x | x | 91* | x | x
CCOc1ccc(C(=O)NC2C(=O)N3C(C(=O)O)=C(COC(C)=O)CSC23)cc1OCC (stereo not given) | 24 | 41 | -8 | -1 | x
COc1ccc(CC(=O)Nc2nc3ccccc3[nH]2)cc1 | 3 | -2 | -8 | 7 | 0
CC(C)(C)OC(=O)N1CCN(Cc2nc(C3CC3)cs2)CC1 | x | x | 21 | x | x
CCc1nc(NCCC(C)C)c(C#N)c2c1CCCC2 | 88* | 1 | -4 | 2 | 0
N#C/C(=N\Nc1ccc([N+](=O)[O-])cc1)C(N)=S | x | x | x | x | -2
Cc1nn(C)c(C)c1S(=O)(=O)Nc1ccc(-c2csc(Nc3cccnc3)n2)cc1 | x | x | 4 | x | x
Cc1ccc(C(=O)NC(=S)Nc2ccc(N3CCOCC3)cc2)cc1C | 25 | 1 | 19 | 22 | 0
CCN1/C(=C/c2ccc3cc(C)cc(C)c3[n+]2CC)Sc2cc(C)ccc21 | 100* | 100* | 51 | x | x
O=C(Nc1nnc(-c2cccs2)o1)c1cccc(Oc2ccccc2)c1 | 100* | 99* | -9 | 5 | 97
COc1ccc(C(=O)/C=C2/C(=O)Nc3ccccc32)cc1 | 99* | 97* | -5 | 5 | 75
Clc1ccc2c(NN=Cc3cccc(Br)c3)ccnc2c1 | 101* | 101* | -3 | 1 | x
Cc1[nH]n2c(=O)cc(C(C)(C)C)nc2c1-c1ccccc1 | 96* | 65 | -7 | 6 | 98
NS(=O)(=O)c1ccc(O)c(N2C(=O)c3cccc4c(C(=O)c5ccccc5)ccc(c34)C2=O)c1 | x | x | 46* | x | x
O=C(NCc1ccncc1)c1cccc(S(=O)(=O)N2CCc3ccccc32)c1 | 2 | 4 | 0 | 28* | 5
COc1cccc(CSc2nc3ccccc3cc2C=O)c1 | 98* | -6 | -6 | x | 21
O=C(NN=Cc1ccco1)c1ccccn1 | -3 | 2 | 60* | 2 | x
COc1ccccc1-c1nc(C#N)c(N2CC(C)CC(C)C2)o1 (stereo not given) | 2 | 3 | -2 | 11 | 4
CCCOc1ccc(C2C(=C(O)c3ccc(F)cc3)C(=O)C(=O)N2CCCN(C)C)cc1 (stereo not given) | x | x | -12 | x | x
COc1ccccc1N=NC1=C(O)CC(C)(C)CC1=O | -8 | 5 | -10 | 13 | -1
Cc1ccc(Nc2cc(C)nc3c(C)c(C)cc([N+](=O)[O-])c23)cc1 | x | x | 66* | x | x
COc1ccccc1NC(=O)NCCn1ccnc1-c1cnccn1 | x | x | 39 | x | x
COC1=C(Br)C(=O)c2ncccc2C1=O | x | x | 41* | x | x
O=C1c2cccnc2-c2ncccc21 | 15 | 17 | 37*! | -1 | -17
SMILES | ugtP null kill | RN4220 kill | PriA SSB inh | Mtb hypoxia inh | Mtb bLac sens
Oc1ccc(/C=N/Nc2ccnc3cc(Cl)ccc23)c(O)c1O | x | x | x | x | 0
O=C(NCc1nnnn1-c1ccc(Cl)cc1)c1ccc(-c2ccccc2)cc1 | x | x | -8 | x | x
CCCn1c(SCC(=O)Nc2ccc(C)cc2Br)nc2c(oc3ccccc32)c1=O | x | x | 4 | x | x
Cn1cnnc1SCc1ccc(O)c2ncccc12 | x | x | 125* | x | x
COc1ccccc1-c1nc(C#N)c(N2CCN(c3ccccc3)CC2)o1 | -24 | -5 | 51* | 13 | -12
CCCN1CCCc2cc(CCNS(=O)(=O)c3ccc(OC)c(OC)c3)ccc21 | x | x | 67* | x | x
CCCCCCCCCOc1ccc(-c2ncc(CCCCCCCCC)cn2)cc1 | x | x | -9 | x | x
Cc1nc(SCc2ccc(F)cc2)[nH]c(=O)c1CC(=O)N1CCC(C(N)=O)CC1 | x | x | -5 | x | x
CCCCS(=O)(=O)N1CCC(c2nnc(-c3ccccc3OC)s2)CC1 | x | x | -11 | x | x
CN1CCN(C(CNC(=O)c2ccco2)c2ccsc2)CC1 (stereo not given) | x | x | -16 | x | x
CSc1ccc(CCC(=O)N[C@H]2CCN(c3ccccn3)C2)cc1 | x | x | -6 | x | x
COc1cccc2[nH]c(C(=O)NCCCN3CCCC3=O)cc12 | 10 | 5 | -5 | 5 | 4
Cc1cc(C)c(OC2(c3ccccc3)OC(=O)c3ccccc32)c(C)c1 (stereo not given) | 85* | -3 | -21 | 16 | -4
COc1ccc(Br)c(C(=O)NCCn2nc(C)cc2C)c1 | x | x | -12 | x | x
CCCCCCn1cc(C(=O)O)c(=O)c2cc(F)c(N3CCN(C(=O)OCC)CC3)cc21 | 6 | 2 | 4 | 15 | 4
CC(=NNC(=O)c1nnn(-c2nonc2N)c1CN(C)c1ccccc1)c1ccccn1 | -4 | 13 | 90* | -2 | x
COc1ccc2nc(N3C(=O)/C(=C/c4ccccc4)NC3=S)sc2c1 | 92* | 0 | 6 | 1 | 74
Cc1ccc(C)c(N2CCN(C(=O)c3ccc(CS(=O)Cc4cccc(Cl)c4)o3)CC2)c1 (stereo not given) | 98* | 1 | 16 | 1 | 6
O=C(N/N=C/c1c(O)n(C2CCCCC2)c(=S)[nH]c1=O)c1ccccc1O | 92* | 77 | x | 8 | 2
C/C=C(/C)C(=O)O[C@@H]1c2c(ccc3ccc(=O)oc23)O[C@@H]1C(C)(C)OC(C)=O | x | x | -6 | x | -3
O=C(NCCc1ccc(Cl)cc1)c1ccc(CS(=O)Cc2ccc(Cl)cc2)o1 (stereo not given) | 99* | -2 | -1 | 7 | 91
CCn1cc(C(=O)N2CC(Oc3cc(C)oc(=O)c3)C2)c(=O)c2ccc(C)nc21 | x | x | -1 | x | x
CCCCN(CCCC)S(=O)(=O)c1ccc(C(=O)Nc2nnc(CSC)o2)cc1 | 99* | 112* | 3 | x | 69
Cc1ccc(SCC(O)=C(C#N)c2nc3ccccc3s2)cc1 | 92* | 97* | -4 | 6 | x
COc1ccccc1C(C)Nc1ccc(S(=O)(=O)N2CCOCC2)cc1[N+](=O)[O-] (stereo not given) | x | x | 70* | x | x
SMILES | ugtP null kill | RN4220 kill | PriA SSB inh | Mtb hypoxia inh | Mtb bLac sens
N#Cc1ccc(C(=O)N(Cc2ccncc2)c2nc3c(F)cccc3s2)cc1 | x | x | 1 | x | x
O=c1c2ccccc2oc2ccc(-c3ccc4[nH]ccc4c3)cc12 | 92* | 13 | -5 | 3 | 16
Cc1ccc(S(=O)(=O)c2c(C)nn(-c3ccccc3)c2OC(=O)c2ccc(C)c([N+](=O)[O-])c2)cc1 | x | x | -11 | x | x
CCC(=O)N1CCN(c2ccc(Cl)cc2NC(=O)c2ccc([N+](=O)[O-])o2)CC1 | 20 | 10 | -3 | 3 | 98
Cc1cccc(C)c1NC(=O)CNC(=O)Cc1ccccc1[N+](=O)[O-] | 4 | 10 | -1 | -3 | -4
Brc1ccc(CSc2nccn2-c2ccccc2)cc1 | 24 | 8 | 59* | x | 16
COC(=O)c1c(NC(=O)Cc2cccc3ccccc23)sc2c1CCC2 | x | x | -9 | x | x
O=C(CSc1n[nH]c(-c2ccccn2)n1)Nc1ccc(Cl)cc1Cl | x | x | 23 | x | x
CC(=O)NC(c1ccccc1)c1cc([N+](=O)[O-])c2cccnc2c1O (stereo not given) | 33 | 34 | 44* | 4 | 29
CCOC(=O)C1=CN(Cc2cccc(F)c2)S(=O)(=O)NC1c1cccc(OC)c1 (stereo not given) | 13 | 4 | 47* | 6 | x
O=[N+]([O-])c1cc(CN2CCCC2)ccc1Sc1ccc(Cl)cc1 | 4 | -5 | 43* | x | -1
Cc1ccc(-c2nc(C#N)c(N3CCCC3)o2)cc1 | x | x | 49 | x | x

Bioassay records deposited in PubChem BioAssay by several laboratories.
